Results from PubChem BioAssay (EPA / NIEHS).
Activity calls are given as the source filed them. How the source made its calls: active means hit-call score of the fitted dose curve at least 0.9, where 1 is the maximum; inactive means score below 0.9.

What was measured:
[1] = ATG_M_32_CIS: Attagene CIS-FACTORIAL HepG2 Assay for M32 Transcription Factor (Internal Marker) (AID 2282949); conditions: HepG2 Attagene cis-factorial M32 reporter, mRNA; actives raise or lower the signal;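 further: background control marker of the multiplexed CIS panel rather than a real target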
How it was run: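 Transient MRTU transfection of HepG2; 24 h compound treatment; TriZol RNA, oligo(dT) RT, reporter PCR, 6-FAM primer extension, HpaI cut, CE. Gain/loss of signal vs DMSO.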

[2] = ATG_M_06_CIS: Attagene CIS-FACTORIAL HepG2 Assay for M06 Transcription Factor (Internal Marker) (AID 2282950); conditions: HepG2 Attagene CIS-FACTORIAL M06 internal marker reporter; actives raise or lower the signal
How it was run: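 Measured 24 h post-dosing in transiently transfected HepG2 cells, this internal-marker endpoint reports reporter mRNA via RT-PCR with fluorescent primer extension and capillary electrophoresis. DMSO served as negative control and baseline for bidirectional fitting.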

[3] = molecular target: Hypoxia-inducible factor 1-alpha (Homo sapiens) (UniProt Q16665); test: ATG_HIF1a_CIS: Attagene CIS-FACTORIAL HepG2 Assay for human Hypoxia Inducible Factor 1 (HIF1A) (AID 2282951); conditions: HepG2 Attagene cis-factorial HIF1a reporter transcription; actives raise or lower the signal
How it was run: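 Measures endogenous transcription-factor activity through cis-regulated reporter mRNA in HepG2. Cells dosed 24 h; transcripts quantified by RT-PCR with 6-FAM-labelled products separated by capillary electrophoresis; DMSO serves as negative control.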

[4] = molecular target: Hepatocyte nuclear factor 6 (Homo sapiens) (UniProt Q9UBC0); test: ATG_HNF6_CIS: Attagene CIS-FACTORIAL HepG2 Assay for human Hepatocyte Nuclear Factor 6 (HNF6) (AID 2282952); conditions: HepG2 Attagene cis-factorial HNF6 reporter transcription; actives raise or lower the signal
How it was run: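 First, HepG2 cells were transfected with the multiplexed cis reporter library and dosed with chemical for 24 h. Next, RNA was reverse-transcribed, PCR-amplified and fluorescently labelled. Finally, HpaI-digested fragments were read by capillary electrophoresis.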

[5] = molecular target: Heat shock factor protein 1 (Homo sapiens) (UniProt Q00613); test: ATG_HSE_CIS: Attagene CIS-FACTORIAL HepG2 Assay for human Heat Shock Transcription Factor 1 (HSE) (AID 2282953); conditions: HepG2 HSE cis-reporter, Attagene RNA transcription; actives raise or lower the signal
How it was run: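 Reporter mRNA induction in HepG2 is measured 24 h after dosing, using transiently transfected multiplexed cis-regulated reporter units. Signal comes from capillary electrophoresis of labelled RT-PCR products, with DMSO as negative control.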

[6] = ATG_MRE_CIS: Attagene CIS-FACTORIAL HepG2 Assay for human Metal Responsive Element (MRE) (AID 2282954); conditions: HepG2 MRE cis-reporter transcription, Attagene multiplex; actives raise or lower the signal
How it was run: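 Multiplexed cis-reporter assay in human HepG2 liver cells, 24 h incubation with test chemical. Reporter transcripts measured by RT-PCR and capillary electrophoresis; values from bidirectional curve fitting versus DMSO.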

[7] = ATG_PBREM_CIS: Attagene CIS-FACTORIAL HepG2 Assay for human Phenobarbital-responsive Enhancer Module (PBREM) (AID 2282955); conditions: HepG2 PBREM cis-reporter, Attagene multiplexed transcription; actives raise or lower the signal
How it was run: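 Fluorescence of labelled reporter cDNA fragments, resolved by capillary electrophoresis, gives mRNA induction in transfected HepG2 cells treated for 24 h; DMSO serves as negative control and baseline.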

[8] = ATG_PXRE_CIS: Attagene CIS-FACTORIAL HepG2 Assay for human Pregnane X Receptor Element (PXRE) (AID 2282957); conditions: HepG2 Attagene CIS-FACTORIAL PXRE reporter, mRNA; actives raise or lower the signal
How it was run: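 After a 24 h chemical incubation, total RNA from transfected HepG2 cells was reverse-transcribed and reporter cDNA amplified, FAM-labeled, HpaI-digested and sized by capillary electrophoresis. DMSO served as baseline for bidirectional curve fitting.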

[9] = ATG_PPRE_CIS: Attagene CIS-FACTORIAL HepG2 Assay for human Peroxisome Proliferator-activated Response Element (PPRE) (AID 2282958); conditions: HepG2 PPRE cis-element reporter, Attagene transcription factor profiling; actives raise or lower the signal
How it was run: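 Cells are first transfected transiently with the multiplexed reporter library, then dosed for 24 h. Total RNA is reverse-transcribed, amplified, fluorescently end-labeled and HpaI-cut before capillary electrophoresis; activity is fitted bidirectionally against DMSO controls.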

[10] = ATG_RORE_CIS: Attagene CIS-FACTORIAL HepG2 Assay for human RAR-related Orphan Receptor Element (RORE) (AID 2282959); conditions: HepG2 Attagene cis-factorial RORE reporter, mRNA; actives raise or lower the signal
How it was run: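 Cells were HepG2 carrying transfected cis-regulated reporter constructs, dosed for 24 hours. Total RNA was reverse-transcribed and reporter cDNA amplified, fluorescently labeled and sized by capillary electrophoresis. Activity was fitted bidirectionally relative to DMSO.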

[11] = ATG_Sox_CIS: Attagene CIS-FACTORIAL HepG2 Assay for human SRY-box transcription factor (SOX) (AID 2282960); conditions: HepG2 Attagene cis-factorial SOX reporter, mRNA; actives raise or lower the signal
How it was run: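 Transient MRTU transfection of HepG2; 24 h compound incubation; TriZol RNA, oligo(dT) RT, PCR, 6-FAM primer extension, HpaI cut, CE. Bidirectional fit, DMSO = baseline.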

[12] = molecular target: Transcription factor Sp1 (Homo sapiens) (UniProt P08047); test: ATG_Sp1_CIS: Attagene CIS-FACTORIAL HepG2 Assay for human Specificity Protein 1 (Sp1) (AID 2282961); conditions: HepG2 Sp1 cis-reporter transcription, actives raise or lower the signal
How it was run: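 Endogenous Sp1 activity was gauged in human liver HepG2 cells bearing transfected reporter units under a cis-regulating promoter. After 24 h dosing, reporter mRNA was quantified by RT-PCR with capillary electrophoresis, and activity fitted bidirectionally versus DMSO.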

[13] = ATG_SREBP_CIS: Attagene CIS-FACTORIAL HepG2 Assay for human Sterol Regulatory Element Binding (SREBP) (AID 2282962); conditions: HepG2 Attagene cis-factorial SREBP reporter, mRNA; actives raise or lower the signal
How it was run: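 Readout: fluorescent reporter-transcript peaks resolved by capillary electrophoresis after RT-PCR. Cells were human HepG2 carrying transfected cis-promoter reporter constructs, dosed for 24 h. Gain or loss of signal was fitted against DMSO controls.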

[14] = molecular target: Signal transducer and activator of transcription 3 (Homo sapiens) (UniProt P40763); test: ATG_STAT3_CIS: Attagene CIS-FACTORIAL HepG2 Assay for human Signal Transducer and Activator of Transcription 3 (STAT3) (AID 2282963); conditions: HepG2, Attagene cis-factorial STAT3 reporter transcription; actives raise or lower the signal
How it was run: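 Cis-factorial format: endogenous transcription factors in HepG2 drive transfected reporter units. After 24 h treatment, reporter RNA was reverse-transcribed, amplified, FAM-labelled and HpaI-digested before CE analysis; activity scored in both directions against DMSO.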

[15] = ATG_TA_CIS: Attagene CIS-FACTORIAL HepG2 Assay for human TA Basal Promoter (AID 2282964); conditions: HepG2 Attagene CIS-factorial TA basal promoter reporter; actives raise or lower the signal
How it was run: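 Cis-factorial format in HepG2: reporters report endogenous factors, not chimeric Gal4 fusions. After 24 h treatment, reporter transcripts were measured by RT-PCR-capillary electrophoresis fluorescence, analysed bidirectionally versus DMSO.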

[16] = ATG_TAL_CIS: Attagene CIS-FACTORIAL HepG2 Assay for human TAL Basal Promoter (AID 2282966); conditions: HepG2 Attagene cis-factorial TAL promoter reporter; actives raise or lower the signal;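 further: background control endpoint measuring basal TAL promoter reporter mRNA not a specific factor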
How it was run: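 Basal-promoter background-control endpoint from a multiplexed HepG2 reporter panel. Cells were exposed 24 h, then reporter mRNA was read by RT-PCR/CE fluorescence and fitted in both directions relative to DMSO.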

[17] = ATG_TGFb_CIS: Attagene CIS-FACTORIAL HepG2 Assay for human Transforming Growth Factor (TGF) (AID 2282967); conditions: HepG2 Attagene CIS TGFb reporter, mRNA transcription; actives raise or lower the signal
How it was run: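 Multiplexed cis-reporter HepG2 system, 24 h treatment; mRNA induction read by fluorescence after RT-PCR and CE; DMSO negative control, bidirectional curve fitting.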

[18] = ATG_VDRE_CIS: Attagene CIS-FACTORIAL HepG2 Assay for human Vitamin D Receptor Element (VDRE) (AID 2282968); conditions: HepG2 VDRE cis-reporter transcription, actives raise or lower the signal
How it was run: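 Measures endogenous factor activity through cis-element-driven reporter transcripts in transiently transfected HepG2. Cells are treated 24 h; reporter mRNA is quantified by RT-PCR and capillary electrophoresis; fitting is bidirectional.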

[19] = molecular target: Paired box protein Pax-6 (Homo sapiens) (UniProt P26367); test: ATG_Pax6_CIS: Attagene CIS-FACTORIAL HepG2 Assay for human Paired Box 6 (PAX6) (AID 2282956); conditions: HepG2 CIS-FACTORIAL PAX6 reporter transcription, RNA readout; actives raise or lower the signal
How it was run: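 Readout: reporter transcript fluorescence after RT-PCR and capillary electrophoresis. Cells: HepG2, transiently transfected with cis-regulated MRTUs. Exposure 24 h. Gain or loss of signal fitted bidirectionally relative to DMSO.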

[20] = ATG_TCF_b_cat_CIS: Attagene CIS-FACTORIAL HepG2 Assay for human T-Cell-Factor with beta-catenin (TCF/b-cat) (AID 2282965); conditions: HepG2 TCF/beta-catenin cis-reporter transcription, actives raise or lower the signal
How it was run: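 Endogenous TCF/LEF activity read as reporter transcript level via RT-PCR and capillary electrophoresis fluorescence in transfected HepG2, 24 h exposure; gain or loss of signal fitted against DMSO controls.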

Measured: AC50

Hypoxia-inducible factor 1-alpha (Homo sapiens), sequence (Q16665 whole entry, looked up): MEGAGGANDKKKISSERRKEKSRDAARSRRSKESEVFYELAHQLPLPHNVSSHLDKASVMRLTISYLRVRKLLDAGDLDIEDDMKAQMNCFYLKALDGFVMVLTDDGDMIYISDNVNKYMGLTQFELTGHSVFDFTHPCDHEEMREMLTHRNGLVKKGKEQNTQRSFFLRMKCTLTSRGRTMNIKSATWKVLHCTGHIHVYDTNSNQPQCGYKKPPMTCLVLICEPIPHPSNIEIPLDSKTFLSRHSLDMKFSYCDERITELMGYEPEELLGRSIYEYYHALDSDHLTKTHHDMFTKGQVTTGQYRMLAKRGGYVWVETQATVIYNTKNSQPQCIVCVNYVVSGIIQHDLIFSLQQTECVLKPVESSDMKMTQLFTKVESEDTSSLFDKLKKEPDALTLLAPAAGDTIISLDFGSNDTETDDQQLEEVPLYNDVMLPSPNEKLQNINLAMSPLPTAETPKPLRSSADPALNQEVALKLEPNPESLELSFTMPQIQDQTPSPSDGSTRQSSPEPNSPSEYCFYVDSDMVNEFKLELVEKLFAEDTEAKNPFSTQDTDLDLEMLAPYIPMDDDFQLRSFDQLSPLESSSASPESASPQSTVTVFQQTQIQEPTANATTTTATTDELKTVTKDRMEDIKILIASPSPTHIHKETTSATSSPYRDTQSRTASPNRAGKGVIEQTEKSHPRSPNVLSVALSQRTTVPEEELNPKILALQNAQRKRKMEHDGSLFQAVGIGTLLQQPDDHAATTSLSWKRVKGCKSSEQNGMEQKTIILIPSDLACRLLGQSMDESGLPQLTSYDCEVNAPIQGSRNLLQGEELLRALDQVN
Hepatocyte nuclear factor 6 (Homo sapiens), sequence (Q9UBC0 whole entry, looked up, the tested form may be a part): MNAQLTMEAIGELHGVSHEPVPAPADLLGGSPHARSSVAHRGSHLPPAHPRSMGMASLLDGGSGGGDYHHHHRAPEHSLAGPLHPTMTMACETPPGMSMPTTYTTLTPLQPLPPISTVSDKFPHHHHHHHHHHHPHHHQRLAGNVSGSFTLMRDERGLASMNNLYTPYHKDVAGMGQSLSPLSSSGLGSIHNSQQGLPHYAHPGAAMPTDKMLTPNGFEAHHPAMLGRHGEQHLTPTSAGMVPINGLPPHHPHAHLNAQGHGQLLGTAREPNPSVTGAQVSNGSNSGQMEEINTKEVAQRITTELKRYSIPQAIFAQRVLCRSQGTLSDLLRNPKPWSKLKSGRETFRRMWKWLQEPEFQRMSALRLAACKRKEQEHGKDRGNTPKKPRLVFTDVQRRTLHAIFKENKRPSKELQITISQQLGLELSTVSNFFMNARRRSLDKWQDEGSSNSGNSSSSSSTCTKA
Paired box protein Pax-6 (Homo sapiens), sequence (P26367 whole entry, looked up): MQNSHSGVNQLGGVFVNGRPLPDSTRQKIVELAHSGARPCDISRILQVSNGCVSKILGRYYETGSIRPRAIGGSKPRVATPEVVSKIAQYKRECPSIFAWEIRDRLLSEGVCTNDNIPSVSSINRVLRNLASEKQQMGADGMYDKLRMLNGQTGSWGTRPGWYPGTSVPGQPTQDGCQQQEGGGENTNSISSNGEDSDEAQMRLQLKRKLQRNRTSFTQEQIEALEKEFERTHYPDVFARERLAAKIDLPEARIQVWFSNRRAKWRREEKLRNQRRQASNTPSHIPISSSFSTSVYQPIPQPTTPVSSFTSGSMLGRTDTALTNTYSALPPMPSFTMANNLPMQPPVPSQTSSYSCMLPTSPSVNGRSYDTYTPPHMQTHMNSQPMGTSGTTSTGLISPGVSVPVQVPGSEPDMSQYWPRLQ
Transcription factor Sp1 (Homo sapiens), sequence (P08047 whole entry, looked up): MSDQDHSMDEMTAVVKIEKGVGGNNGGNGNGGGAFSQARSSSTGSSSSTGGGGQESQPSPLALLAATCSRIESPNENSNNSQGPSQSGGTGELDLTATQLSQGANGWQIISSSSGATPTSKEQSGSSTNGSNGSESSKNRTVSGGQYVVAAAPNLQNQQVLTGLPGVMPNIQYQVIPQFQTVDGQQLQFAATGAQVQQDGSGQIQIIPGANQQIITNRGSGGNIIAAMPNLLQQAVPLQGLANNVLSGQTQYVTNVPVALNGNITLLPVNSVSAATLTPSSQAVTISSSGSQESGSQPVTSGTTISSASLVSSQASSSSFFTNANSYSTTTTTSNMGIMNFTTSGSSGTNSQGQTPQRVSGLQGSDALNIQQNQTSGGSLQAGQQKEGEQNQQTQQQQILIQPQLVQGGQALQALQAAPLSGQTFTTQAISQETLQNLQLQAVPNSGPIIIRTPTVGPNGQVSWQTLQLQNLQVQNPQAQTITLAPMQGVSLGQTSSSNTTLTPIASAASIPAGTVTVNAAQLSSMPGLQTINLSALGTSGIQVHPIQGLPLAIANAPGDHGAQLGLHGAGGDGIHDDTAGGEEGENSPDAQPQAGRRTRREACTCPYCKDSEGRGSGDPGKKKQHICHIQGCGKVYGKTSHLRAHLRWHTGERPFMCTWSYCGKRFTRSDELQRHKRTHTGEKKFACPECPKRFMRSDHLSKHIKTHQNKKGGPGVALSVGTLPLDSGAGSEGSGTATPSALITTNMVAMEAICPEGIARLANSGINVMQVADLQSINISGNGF
Signal transducer and activator of transcription 3 (Homo sapiens), sequence (P40763 whole entry, looked up): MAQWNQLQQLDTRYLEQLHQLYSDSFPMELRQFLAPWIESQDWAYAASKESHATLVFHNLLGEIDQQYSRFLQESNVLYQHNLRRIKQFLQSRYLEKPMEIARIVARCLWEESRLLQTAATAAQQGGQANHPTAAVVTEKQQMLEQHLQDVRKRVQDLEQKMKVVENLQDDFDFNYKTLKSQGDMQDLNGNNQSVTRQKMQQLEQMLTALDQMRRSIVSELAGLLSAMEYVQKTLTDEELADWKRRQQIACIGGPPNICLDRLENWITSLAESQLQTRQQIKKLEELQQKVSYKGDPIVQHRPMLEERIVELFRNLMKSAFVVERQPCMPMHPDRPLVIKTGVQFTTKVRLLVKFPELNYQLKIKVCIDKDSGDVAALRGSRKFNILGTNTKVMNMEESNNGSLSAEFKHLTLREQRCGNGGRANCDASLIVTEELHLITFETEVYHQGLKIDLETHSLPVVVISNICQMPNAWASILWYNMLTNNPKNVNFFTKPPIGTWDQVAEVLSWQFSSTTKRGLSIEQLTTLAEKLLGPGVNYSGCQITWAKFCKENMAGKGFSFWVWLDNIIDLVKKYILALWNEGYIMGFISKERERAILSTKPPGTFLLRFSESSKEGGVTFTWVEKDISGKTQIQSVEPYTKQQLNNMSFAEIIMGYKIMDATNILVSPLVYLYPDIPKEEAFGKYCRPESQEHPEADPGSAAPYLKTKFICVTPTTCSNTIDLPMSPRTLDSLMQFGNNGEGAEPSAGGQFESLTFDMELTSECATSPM
Heat shock factor protein 1 (Homo sapiens), sequence (Q00613 whole entry, looked up): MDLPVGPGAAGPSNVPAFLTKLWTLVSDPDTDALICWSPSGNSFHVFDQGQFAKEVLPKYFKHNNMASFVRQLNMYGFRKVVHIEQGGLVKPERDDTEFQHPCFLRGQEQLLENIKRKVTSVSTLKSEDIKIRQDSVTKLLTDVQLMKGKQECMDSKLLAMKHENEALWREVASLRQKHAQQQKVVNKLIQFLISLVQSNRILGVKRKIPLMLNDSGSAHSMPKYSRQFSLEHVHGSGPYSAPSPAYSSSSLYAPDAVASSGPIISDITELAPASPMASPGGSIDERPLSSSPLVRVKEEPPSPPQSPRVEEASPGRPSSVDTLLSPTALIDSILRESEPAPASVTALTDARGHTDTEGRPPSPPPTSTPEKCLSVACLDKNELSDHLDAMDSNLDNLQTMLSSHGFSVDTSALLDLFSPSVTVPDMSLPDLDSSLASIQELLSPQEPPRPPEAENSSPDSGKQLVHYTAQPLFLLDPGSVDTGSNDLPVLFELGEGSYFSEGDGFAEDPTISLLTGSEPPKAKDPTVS

CC(C=O)Cc1ccc2c(c1)OCO2 (centres undefined)
active: [8] 17 µM | [18] 12.8 µM
not listed: [19] | [20]
inactive: all other assays above

C=CCc1ccccc1O
active: [8] 29.3 µM
not listed: [7] | [9]
inactive: all other assays above

O=C(CBr)c1ccc(O)cc1
not listed: [7] | [9]
inactive: all other assays above

C#CCOC(=O)/C=C(C)/C=C/CC(C)CCCC(C)C (centres undefined)
not listed: [16] | [19]
inactive: all other assays above

Cl[C@H]1OCCO[C@@H]1Cl
active: [3] 49.6 µM
not listed: [18] | [19] | [20]
inactive: all other assays above

O=NN1CCCCCC1
active: [8] 53 µM
not listed: [7] | [9]
inactive: all other assays above

CN(C)C(=S)S
active: [8] 26.3 µM
not listed: [7] | [9] | [10]
inactive: all other assays above
